Assay results from ChEMBL document CHEMBL3988442, “University of Dundee, Small-Polar-MMV Screening Library” (2021).
Hit rate of the full screen: of about 53,000 compounds, about 900 (1.7%) showed an effect of 50% or more. The entries come from a sample that favours strong results as a whole.

Tested on: Mycobacterium tuberculosis
Assay: Cornell - Phenotypic assay to identify agents that inhibit growth of Mycobacterium tuberculosis
Type: functional
Parameters: scale not given: direction of the effect not stated beside the values
Conditions: 10 mM as filed; unlikely as a test dose

Structure (SMILES)	Percent Effect [%]
Cc1cc(C)n(CC2CN(CCC(=O)NC3CCCCC3)CCO2)n1 (centres undefined)	-4.136
O=C(O)C(F)(F)F.c1cnc(N2CCO[C@H]3[C@H](OCC4CCOCC4)CC[C@@H]32)nc1	-2.783
Cl.O=C(CCn1c(C(F)(F)F)cc2cccnc21)N1CCCC1	-14.31
CNc1cc(CCNC(=O)C2CCCC2)nc(-c2ccccn2)n1	52.1
Cc1cc(C)c2[nH]c(=O)c(CN3CCC(O)(CN(C)C)C3)cc2c1 (centres undefined)	15.85
Cc1ccc2c(CC(=O)N(C)CCN(C)C)c(C)[nH]c2c1C.O=C(O)CC(O)(CC(=O)O)C(=O)O	8.878
O=S(=O)(Nc1cnc(N2CCCC2)nc1)c1ccc(C(F)(F)F)cc1	101.9
O=C(NCC1CCOC1)c1csc(-c2ccc(Cl)cc2)n1 (centres undefined)	25.26
O=C(c1cnn2c(-c3ccco3)ccnc12)N1CCCCCC1	38.47
c1cc(-c2n[nH]cc2-c2ccnc(N3CCCC3)n2)ccn1	22.12
O=C(NCCNc1ncccn1)c1ccc(Br)cc1	-16.37
CC(C)c1nc(O)c2nnn(C[C@@H]3CCCN(Cc4ccsc4)C3)c2n1	7.526
c1ccc(-c2nc(CNCCn3cccn3)cs2)cc1	46.8
COCc1nc(CNc2cccc(-c3nc(C)c(C)o3)c2)cs1	46.4
CC(C)CC(C)NC1CCN(c2cccc(-c3cscn3)c2)CC1 (centres undefined)	2.317
Cc1c(C(=O)N2CCN(C)CC2)n(C)c2ccc(Cl)cc12	29.74
CN(CCC(F)(F)F)c1nc2ccccc2c(=O)[nH]1	-4.598
CCCn1ncc(-c2ccnc(NC3CCCc4ccccc43)n2)c1C (centres undefined)	50.48
Cc1cc(-c2ccnn2C)nc(C2CCCN(S(C)(=O)=O)C2)n1 (centres undefined)	51.61
Fc1ccc(Sc2ccccc2CNC2=NCCN2)cc1.I	18.51
Cc1cccc(OC2CCN(C(=O)c3ccc4c(c3)OCO4)CC2)n1	37.52
CN1CCC(NC(=O)Nc2ccc(Br)c(F)c2)C1=O (centres undefined)	8.703
N#Cc1cccnc1NCc1ccc(S(=O)(=O)NCC2CCCO2)cc1 (centres undefined)	-11.22
CCOc1cncc(N2CCCC2c2nnc3n2CCCCC3)n1 (centres undefined)	14.34
CCOCC(=O)N1CCCn2c(nnc2Cn2cccc2)C1	-5.462
CCOCC(O)CN1CCN(C(=O)c2ccsc2)CC1 (centres undefined)	106.2

Structure (SMILES)	Percent Effect [%]
CCn1c(C)cc(C(=O)N2CCC(Nc3cccnn3)CC2)c1C	7.118
COCc1cccc(CNc2cnn(C(C)(C)C)c(=O)c2Cl)c1	17.4
CC(=O)N1CCC(c2ncc(C(=O)Nc3ccc(F)cc3)c(C)n2)CC1	4.765
Cc1ccc(NC(=O)CNc2ccccc2C(N)=O)c(C)c1	-11.67
C[C@@H]1CN(C(=O)C2CCS(=O)(=O)CC2)CC[C@@]1(O)C1CCOCC1	26.03
Cc1ccc(-c2nnc(CN3CCn4c(nnc4C4CC4)C3)o2)cc1	2.899
CN1CCN(C(=O)c2nnc3ccc(Cl)cc3n2)CC1	64.7
Cc1nc(CN2CCCC23CCN(c2nc4ccccc4s2)CC3)co1	53.88
CC(C)NC(=O)CCC(=O)N1CCC(c2noc3cc(F)ccc23)CC1	-48.35
CCOc1cccc(NC(=O)c2cc(C)on2)n1	7.843
Cc1c(Br)c(C(F)F)nn1C(C)C(=O)O (centres undefined)	18.88
CC(N)Cc1ccccc1Sc1ccccc1.O=C(O)/C=C\C(=O)O (centres undefined)	13.46
Fc1ccccc1CN1CCCN(c2ncnc3[nH]ccc23)CC1	14.79
Cc1cc(C)n(C2=NC(NCCC(C)C)c3c(sc4c3CCCC4)N2)n1 (centres undefined)	1.366
Cc1nc(NCc2ccccc2)cc(C(C)Cn2nc(C)c(C)c2C)n1 (centres undefined)	27.52
Cc1noc(C)c1S(=O)(=O)NCC(O)c1ccc2c(c1)CCO2 (centres undefined)	-26.48
Cc1cccc(NC(=O)NC2CCC3(C2)OCCO3)c1Cl (centres undefined)	24.64
COCC(=O)N1CCCC1(C(=O)N(C)C)c1cnccn1 (centres undefined)	19.92
COCC(O)CN(C)c1ccnc2cc(Br)ccc12 (centres undefined)	6.843
COc1cccc(/C=C/CCN2CCCN(C(C)=O)CC2)c1	68.14
COC(=O)C(NC(=O)COC1CCCC1)c1cc(F)ccc1F (centres undefined)	63.8
CSc1nnc(N(CCC#N)CCC#N)s1	7.045
CCc1cc(-c2ccnc3c2ccn3C)nc(N2CCOCC2)n1	3.05
O=C(C1CC1)N(Cc1ccc2cc[nH]c2c1)C1CC1	42.2
CN(C)C(=O)N1C[C@@H]2CC[C@H](C1)N(C(=O)c1c(Cl)cccc1Cl)C2	3.535
O=C(c1sccc1Cl)N1CCC(Cn2cc(CO)nn2)CC1	28.9

Structure (SMILES)	Percent Effect [%]
CC(C)c1ncc(CN2CCOC(C(=O)Nc3ccccc3)C2)cn1 (centres undefined)	-3.657
COCc1ncc(CN2CCC3(CCNC(=O)CC3)CC2)cn1	18.36
O=C(Nc1cccc(C(F)(F)F)c1)N1CCN(CCn2ccnc2)CC1	98.5
CC1CCC(NS(=O)(=O)CC(=O)NC(C2CC2)C2CC2)CC1 (centres undefined)	-19.5
CC(C)NC(=O)[C@H]1CN(Cc2ccccc2)C[C@@H]1C(=O)c1ccccc1	38.41
CC(C)c1cc(N2CCN(c3ccc(O)cc3)CC2)n2nccc2n1	106.1
CCC(O)Cn1nc(-c2ccc(C(=O)O)cc2)cc1-c1cccc(F)c1 (centres undefined)	-3.821
Cc1cccc(CN2C[C@@H]3CN(C(=O)NC(C)C)C[C@@H]3C2=O)n1.O=C(O)C(F)(F)F	25.36
COCC(C)NC(=O)CCCn1cnc2ccccc2c1=O (centres undefined)	7.524
O=C(CSC1CCCC1)N1CCN(C(=O)C2CC2c2ccccc2)CC1 (centres undefined)	57.68
c1cc(CNc2ncc(-c3cnccn3)c(C3CC3)n2)ccn1	-5.136
COCc1cc(N(C)Cc2c(C)nn(C)c2C)n2nccc2n1	-21.67
CN(Cc1nnc(C2CC2)n1C)C1CCN(Cc2ccccc2)C1 (centres undefined)	104.3
COc1cccc(N2CCN(Cc3ccc4occc4c3)CC2=O)c1	21.65
Cc1cc(C(=O)N2CC[C@@H]3CN(C)S(=O)(=O)[C@@H]3CC2)no1	25.4
O=C(O)C(F)(F)F.O=C(O)C(F)(F)F.c1csc(CN2CCC3(CC2)CCN(CC2CC2)CC3)n1	-43.47
O=C1CC(c2ccsc2)c2sc(C(=O)O)c(-c3ccccc3)c2N1 (centres undefined)	-23.75
O=C(O)C(F)(F)F.O=C(O)C(F)(F)F.c1c(CN2CCCC2)nc2n1CCN(C1CCOCC1)C2	3.362
O=C(O)C1(Oc2ccc3ccccc3c2)CCN(c2ncccn2)CC1	20.42
Cc1cccnc1CN(C)C(C(=O)O)c1ccc(-c2ccn[nH]2)cc1 (centres undefined)	83.57
NC(=O)NC(=O)CCN(Cc1ccccc1)CC1CCOCC1	53.84
O=S(=O)(c1ccccc1Cl)N1CCC2(CC1)OCCS2	36.27
Cc1nnc(Nc2cccc(C3CCCN(Cc4ncc[nH]4)C3)n2)s1 (centres undefined)	-14.35
COc1ccccc1NC(=O)c1cnc(C2CCN(C(C)=O)C2)nc1C (centres undefined)	26.28
OCC1(CC2CCCCO2)CCN(c2cnc3ccccc3n2)CC1 (centres undefined)	107
CCC(=O)N1CCCCC[C@@H]2[C@@H]1[C@H](c1cccc(F)c1)CN2C	-24.01

Structure (SMILES)	Percent Effect [%]
O=C(c1cc(-c2cccs2)on1)N1CCCCC1Cn1cccn1 (centres undefined)	6.3
Cc1nnc(SCC(=O)c2cc3c(cc2Cl)NC(=O)C3)o1	14.6
Fc1cccc(CN2CCC(c3noc(-c4ccccn4)n3)CC2)c1F	10.24
N#Cc1c(Cl)nsc1NCc1ccc(N2CCCC(C(N)=O)C2)cc1 (centres undefined)	80.86
NCCc1nc(N(Cc2cncs2)C2CC2)c2ccccc2n1	-19.06
Cc1cc(C(C)(O)CNC(=O)OC(C)(C)C)c(C)o1 (centres undefined)	14.94
Cc1cc2n(n1)CC(CNC1CCN(Cc3ccccc3C)CC1)CN2 (centres undefined)	1.638
c1nc(CCNc2nc(C3CC3)nc3c2CCNCC3)c[nH]1	8.345
c1cnn(CCNCc2csc(-c3ccsc3)n2)c1	-2.857
COc1ccc(NC2CCCN(Cc3cnc(N(C)C)s3)C2)cc1 (centres undefined)	47.8
Cc1nn(C)c(=O)c2nn(-c3ccc(F)cc3)c(C)c12	2.323
CC(Oc1ccccc1C(F)(F)F)C(=O)NS(=O)(=O)C(C)C (centres undefined)	54.22
O=C(CN1CCC(c2ccccc2)CC1)NCc1cc2n(n1)CCNC2	-6.243
COc1ccc(NC(=O)Cn2nc(C)c(C)cc2=O)c(OC)c1	11.71
CCc1nc(C2CCCN2C(=O)c2cc(Cl)c[nH]2)no1 (centres undefined)	23.06
Cc1ncsc1C(=O)N1CCC(c2ncncc2-c2ccnc(N)c2)C1 (centres undefined)	-0.8467
Cc1cnc(N2CCOC3(CCCN(C(=O)C(C)C)C3)C2)nc1 (centres undefined)	8.771
COc1ccc(CN2CCC(CO)(Cc3ccc(Cl)cc3)CC2)c(O)c1	23.78
COCC(=O)NCCc1nc2cc(-c3ccc(OC)cc3)ncn2n1	48.11
Cc1cc(F)ccc1N1CCCC(NC2CCSCC2)C1=O (centres undefined)	-0.6719
CC(C)CCNC(=O)c1csc(NC2CC2)n1	27.3
Cc1ccc(C)n1-c1ccc(C(=O)NCCNc2ncccn2)cc1	76.43
CCN1CCCN(S(=O)(=O)c2cnc3onc(C)c3c2)CC1	44.95
COCCNC(=O)c1ccoc1CN1c2ccccc2CC1C (centres undefined)	34.19
CCC(NC(=O)Nc1ccc(OC)c(C)c1)c1ccncc1 (centres undefined)	89.35
Cc1nc2c(Nc3cccc(C#N)c3)nc(N)nc2n1C	106.8
